# In ChEMBL document CHEMBL1961873, “Compounds: GSK PKIS; Assays: Nanosyn kinase panel” (2012):
# Assays:
# [1] = target: Protein kinase C gamma type (Homo sapiens) (UniProt P05129); conditions: at 1 µM;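 note: each value is an averaged percent inhibition of the enzyme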
# [2] = target: T1, Protein kinase C iota type (Homo sapiens) (UniProt P41743); conditions: at 0.1 µM
# T1 sequence (whole entry): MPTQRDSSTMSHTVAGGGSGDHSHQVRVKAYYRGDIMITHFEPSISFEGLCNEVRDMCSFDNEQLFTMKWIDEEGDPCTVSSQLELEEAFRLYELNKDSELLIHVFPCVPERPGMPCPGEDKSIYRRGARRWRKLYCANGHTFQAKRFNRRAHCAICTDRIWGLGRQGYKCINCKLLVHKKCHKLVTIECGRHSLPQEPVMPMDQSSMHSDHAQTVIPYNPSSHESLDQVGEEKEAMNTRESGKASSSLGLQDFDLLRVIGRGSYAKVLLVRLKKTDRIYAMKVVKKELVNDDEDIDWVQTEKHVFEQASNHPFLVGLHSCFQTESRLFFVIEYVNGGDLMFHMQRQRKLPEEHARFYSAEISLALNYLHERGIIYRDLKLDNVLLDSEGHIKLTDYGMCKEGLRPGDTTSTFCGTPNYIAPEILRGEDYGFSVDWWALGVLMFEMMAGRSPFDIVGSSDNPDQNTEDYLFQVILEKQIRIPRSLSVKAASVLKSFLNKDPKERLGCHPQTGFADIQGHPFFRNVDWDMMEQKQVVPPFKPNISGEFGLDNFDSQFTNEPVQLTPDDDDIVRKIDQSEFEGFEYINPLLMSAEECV
# [3] = target: T1, Protein kinase C iota type (Homo sapiens); conditions: at 1 µM
# [4] = target: Protein kinase C theta type (Homo sapiens) (UniProt Q04759); conditions: at 0.1 µM
# Chain of Protein kinase C theta type (Homo sapiens) (Q04759 whole entry, looked up): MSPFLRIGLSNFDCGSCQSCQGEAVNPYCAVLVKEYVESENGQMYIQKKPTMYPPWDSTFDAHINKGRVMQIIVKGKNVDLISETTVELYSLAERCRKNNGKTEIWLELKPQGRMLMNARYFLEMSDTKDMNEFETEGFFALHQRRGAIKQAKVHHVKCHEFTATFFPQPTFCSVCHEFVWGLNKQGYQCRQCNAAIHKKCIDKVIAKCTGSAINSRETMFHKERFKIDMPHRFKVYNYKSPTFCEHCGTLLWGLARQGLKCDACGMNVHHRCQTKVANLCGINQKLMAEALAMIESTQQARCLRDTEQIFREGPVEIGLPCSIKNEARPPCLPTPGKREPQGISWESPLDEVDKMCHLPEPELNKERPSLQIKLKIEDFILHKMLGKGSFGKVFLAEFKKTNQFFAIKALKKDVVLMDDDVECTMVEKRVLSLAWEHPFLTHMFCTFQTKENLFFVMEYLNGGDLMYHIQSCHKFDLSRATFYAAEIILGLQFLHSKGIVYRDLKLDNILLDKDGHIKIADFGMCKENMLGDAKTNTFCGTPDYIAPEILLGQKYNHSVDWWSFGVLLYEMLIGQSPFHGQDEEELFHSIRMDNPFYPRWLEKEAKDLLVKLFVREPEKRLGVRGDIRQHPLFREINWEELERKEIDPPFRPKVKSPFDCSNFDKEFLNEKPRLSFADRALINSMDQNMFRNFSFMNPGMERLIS
# [5] = target: Protein kinase C theta type (Homo sapiens) (UniProt Q04759); conditions: at 1 µM
# [6] = target: Protein kinase C beta type (Homo sapiens) (UniProt P05771); conditions: at 0.1 µM
# Chain of Protein kinase C beta type (Homo sapiens) (P05771 2-671 limits assumed): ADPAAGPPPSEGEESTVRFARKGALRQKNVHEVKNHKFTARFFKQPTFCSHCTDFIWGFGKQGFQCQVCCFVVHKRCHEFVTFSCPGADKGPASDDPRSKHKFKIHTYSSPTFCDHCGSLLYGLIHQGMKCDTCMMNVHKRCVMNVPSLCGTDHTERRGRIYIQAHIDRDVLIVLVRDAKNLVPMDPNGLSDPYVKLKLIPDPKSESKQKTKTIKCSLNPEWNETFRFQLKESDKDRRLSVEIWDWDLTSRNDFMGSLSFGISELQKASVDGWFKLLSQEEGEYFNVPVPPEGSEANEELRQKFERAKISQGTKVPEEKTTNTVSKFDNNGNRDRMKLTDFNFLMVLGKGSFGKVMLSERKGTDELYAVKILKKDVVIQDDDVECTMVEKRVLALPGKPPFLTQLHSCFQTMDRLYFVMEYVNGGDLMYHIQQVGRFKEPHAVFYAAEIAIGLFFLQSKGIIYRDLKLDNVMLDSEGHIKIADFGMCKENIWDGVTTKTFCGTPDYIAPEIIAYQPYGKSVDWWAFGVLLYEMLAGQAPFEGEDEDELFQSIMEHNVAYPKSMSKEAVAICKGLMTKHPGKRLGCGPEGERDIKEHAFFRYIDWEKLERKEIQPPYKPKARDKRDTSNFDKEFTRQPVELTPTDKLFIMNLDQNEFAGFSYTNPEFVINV
# [7] = target: Protein kinase C beta type (Homo sapiens) (UniProt P05771); conditions: at 1 µM
# [8] = target: T2, Serine/threonine-protein kinase D1 (Homo sapiens) (UniProt Q15139); conditions: at 0.1 µM
# T2 sequence (whole entry): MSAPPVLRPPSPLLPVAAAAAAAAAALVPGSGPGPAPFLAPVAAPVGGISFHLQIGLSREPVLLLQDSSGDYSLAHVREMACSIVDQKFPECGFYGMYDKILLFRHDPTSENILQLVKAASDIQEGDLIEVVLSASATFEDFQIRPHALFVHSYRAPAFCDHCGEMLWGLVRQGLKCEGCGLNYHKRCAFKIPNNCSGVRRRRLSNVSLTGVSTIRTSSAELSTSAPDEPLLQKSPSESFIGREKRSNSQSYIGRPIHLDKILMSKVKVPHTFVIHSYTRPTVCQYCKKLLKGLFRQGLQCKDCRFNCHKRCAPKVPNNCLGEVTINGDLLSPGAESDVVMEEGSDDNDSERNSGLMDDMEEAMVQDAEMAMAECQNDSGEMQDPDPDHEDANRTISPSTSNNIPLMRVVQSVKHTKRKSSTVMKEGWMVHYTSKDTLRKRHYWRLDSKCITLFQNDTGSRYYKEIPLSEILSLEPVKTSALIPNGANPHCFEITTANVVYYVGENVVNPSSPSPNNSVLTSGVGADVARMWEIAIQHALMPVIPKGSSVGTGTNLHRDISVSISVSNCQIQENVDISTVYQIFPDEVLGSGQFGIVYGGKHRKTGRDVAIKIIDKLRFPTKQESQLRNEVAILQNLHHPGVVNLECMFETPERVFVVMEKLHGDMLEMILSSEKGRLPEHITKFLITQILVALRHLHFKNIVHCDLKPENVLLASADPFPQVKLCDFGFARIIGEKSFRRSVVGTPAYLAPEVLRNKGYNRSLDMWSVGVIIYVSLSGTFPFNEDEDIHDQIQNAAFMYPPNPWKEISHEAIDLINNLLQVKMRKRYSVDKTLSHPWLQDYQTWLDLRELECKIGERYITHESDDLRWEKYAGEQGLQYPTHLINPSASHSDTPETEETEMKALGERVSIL
# [9] = target: T2, Serine/threonine-protein kinase D1 (Homo sapiens); conditions: at 1 µM
# [10] = target: T3, Serine/threonine-protein kinase D2 (Homo sapiens) (UniProt Q9BZL6); conditions: at 0.1 µM
# T3 sequence (whole entry): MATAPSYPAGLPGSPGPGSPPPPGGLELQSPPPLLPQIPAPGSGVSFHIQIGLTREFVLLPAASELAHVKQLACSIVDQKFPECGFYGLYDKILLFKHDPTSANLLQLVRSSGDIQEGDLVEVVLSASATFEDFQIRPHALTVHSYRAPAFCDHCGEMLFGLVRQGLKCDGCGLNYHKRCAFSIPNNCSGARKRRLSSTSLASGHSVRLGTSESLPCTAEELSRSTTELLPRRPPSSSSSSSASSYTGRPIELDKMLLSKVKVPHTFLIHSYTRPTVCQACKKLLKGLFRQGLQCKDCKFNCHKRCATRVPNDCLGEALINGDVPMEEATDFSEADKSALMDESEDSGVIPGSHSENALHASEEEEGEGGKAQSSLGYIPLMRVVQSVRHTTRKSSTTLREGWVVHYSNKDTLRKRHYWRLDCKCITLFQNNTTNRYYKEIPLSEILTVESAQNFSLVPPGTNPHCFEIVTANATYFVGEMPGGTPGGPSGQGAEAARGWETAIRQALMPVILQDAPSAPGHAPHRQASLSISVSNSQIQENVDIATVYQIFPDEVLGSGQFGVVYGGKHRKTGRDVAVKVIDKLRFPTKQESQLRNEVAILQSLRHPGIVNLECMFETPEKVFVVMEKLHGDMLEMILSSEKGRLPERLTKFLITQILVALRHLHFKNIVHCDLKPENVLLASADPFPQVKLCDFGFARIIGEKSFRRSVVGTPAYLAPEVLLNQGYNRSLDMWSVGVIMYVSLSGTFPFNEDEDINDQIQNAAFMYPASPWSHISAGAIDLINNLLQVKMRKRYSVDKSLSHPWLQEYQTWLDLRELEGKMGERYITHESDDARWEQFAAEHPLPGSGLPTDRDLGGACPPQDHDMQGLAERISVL
# [11] = target: T3, Serine/threonine-protein kinase D2 (Homo sapiens); conditions: at 1 µM
# [12] = target: T4, Serine/threonine-protein kinase D3 (Homo sapiens) (UniProt O94806); conditions: at 0.1 µM
# T4 sequence (whole entry): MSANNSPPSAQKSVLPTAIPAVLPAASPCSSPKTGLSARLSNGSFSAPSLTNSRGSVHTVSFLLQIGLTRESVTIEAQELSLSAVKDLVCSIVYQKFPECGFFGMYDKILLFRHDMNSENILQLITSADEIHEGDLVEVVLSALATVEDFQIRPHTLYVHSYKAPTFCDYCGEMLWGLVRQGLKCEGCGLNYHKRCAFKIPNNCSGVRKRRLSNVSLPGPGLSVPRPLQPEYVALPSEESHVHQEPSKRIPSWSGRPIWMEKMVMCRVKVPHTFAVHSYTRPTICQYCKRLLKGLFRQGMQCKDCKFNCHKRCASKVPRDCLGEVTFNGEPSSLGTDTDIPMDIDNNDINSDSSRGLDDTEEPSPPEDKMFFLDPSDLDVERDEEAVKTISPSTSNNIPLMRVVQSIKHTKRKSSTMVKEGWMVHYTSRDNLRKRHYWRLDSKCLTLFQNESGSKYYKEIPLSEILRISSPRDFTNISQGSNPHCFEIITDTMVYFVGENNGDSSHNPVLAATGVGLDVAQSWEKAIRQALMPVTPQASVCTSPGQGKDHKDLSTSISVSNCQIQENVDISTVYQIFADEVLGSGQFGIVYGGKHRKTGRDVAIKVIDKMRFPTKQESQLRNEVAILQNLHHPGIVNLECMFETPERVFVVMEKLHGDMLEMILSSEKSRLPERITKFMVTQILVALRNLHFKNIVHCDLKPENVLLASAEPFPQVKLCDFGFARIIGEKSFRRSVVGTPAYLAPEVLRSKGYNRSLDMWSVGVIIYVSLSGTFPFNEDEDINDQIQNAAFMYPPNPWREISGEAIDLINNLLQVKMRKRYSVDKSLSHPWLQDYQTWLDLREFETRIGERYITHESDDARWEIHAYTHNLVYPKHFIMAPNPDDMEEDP
# [13] = target: T4, Serine/threonine-protein kinase D3 (Homo sapiens); conditions: at 1 µM
# [14] = target: T5, cGMP-dependent protein kinase 1 (Homo sapiens) (UniProt Q13976); conditions: at 0.1 µM
# T5 sequence (whole entry): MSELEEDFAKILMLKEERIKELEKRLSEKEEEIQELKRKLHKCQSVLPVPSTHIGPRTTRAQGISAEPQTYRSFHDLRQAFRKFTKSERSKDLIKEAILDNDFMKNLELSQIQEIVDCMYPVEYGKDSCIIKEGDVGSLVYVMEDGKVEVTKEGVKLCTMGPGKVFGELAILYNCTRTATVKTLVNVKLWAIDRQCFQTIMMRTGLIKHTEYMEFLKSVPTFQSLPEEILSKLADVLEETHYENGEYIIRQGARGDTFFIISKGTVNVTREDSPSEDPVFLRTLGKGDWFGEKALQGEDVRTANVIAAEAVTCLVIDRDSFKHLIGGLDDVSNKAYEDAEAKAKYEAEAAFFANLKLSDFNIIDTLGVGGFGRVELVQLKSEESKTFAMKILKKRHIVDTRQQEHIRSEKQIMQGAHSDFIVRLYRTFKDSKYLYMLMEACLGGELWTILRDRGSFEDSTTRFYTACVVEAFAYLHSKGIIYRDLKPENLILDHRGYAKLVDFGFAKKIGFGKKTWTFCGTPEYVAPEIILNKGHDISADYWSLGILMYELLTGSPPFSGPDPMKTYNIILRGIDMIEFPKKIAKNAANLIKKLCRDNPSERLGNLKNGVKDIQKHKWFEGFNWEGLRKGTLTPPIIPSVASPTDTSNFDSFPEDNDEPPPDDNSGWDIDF
# [15] = target: T5, cGMP-dependent protein kinase 1 (Homo sapiens); conditions: at 1 µM
# [16] = target: T6, cGMP-dependent protein kinase 2 (Homo sapiens) (UniProt Q13237); conditions: at 0.1 µM
# T6 sequence (whole entry): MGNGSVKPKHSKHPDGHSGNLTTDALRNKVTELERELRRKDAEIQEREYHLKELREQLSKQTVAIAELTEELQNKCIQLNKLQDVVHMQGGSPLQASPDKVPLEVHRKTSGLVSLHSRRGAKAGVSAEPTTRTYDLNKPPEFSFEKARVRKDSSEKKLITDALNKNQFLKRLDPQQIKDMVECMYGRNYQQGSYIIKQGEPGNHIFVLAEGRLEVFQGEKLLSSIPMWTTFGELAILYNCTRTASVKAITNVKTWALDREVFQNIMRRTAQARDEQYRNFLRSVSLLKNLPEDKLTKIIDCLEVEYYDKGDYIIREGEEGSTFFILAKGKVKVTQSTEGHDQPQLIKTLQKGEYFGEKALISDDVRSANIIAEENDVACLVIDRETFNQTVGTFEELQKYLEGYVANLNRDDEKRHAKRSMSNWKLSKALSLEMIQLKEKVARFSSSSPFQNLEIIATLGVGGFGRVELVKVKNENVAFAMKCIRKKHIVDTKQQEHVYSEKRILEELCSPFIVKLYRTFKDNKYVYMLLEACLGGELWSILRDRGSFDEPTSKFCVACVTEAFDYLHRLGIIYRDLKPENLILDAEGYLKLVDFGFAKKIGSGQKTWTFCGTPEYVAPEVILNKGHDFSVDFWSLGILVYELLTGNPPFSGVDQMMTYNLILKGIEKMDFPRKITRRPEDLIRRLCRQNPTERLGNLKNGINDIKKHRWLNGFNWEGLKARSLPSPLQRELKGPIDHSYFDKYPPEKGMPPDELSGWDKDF
# [17] = target: T6, cGMP-dependent protein kinase 2 (Homo sapiens); conditions: at 1 µM
# [18] = target: T7, cAMP-dependent protein kinase catalytic subunit PRKX (Homo sapiens) (UniProt P51817); conditions: at 0.1 µM
# T7 sequence (whole entry): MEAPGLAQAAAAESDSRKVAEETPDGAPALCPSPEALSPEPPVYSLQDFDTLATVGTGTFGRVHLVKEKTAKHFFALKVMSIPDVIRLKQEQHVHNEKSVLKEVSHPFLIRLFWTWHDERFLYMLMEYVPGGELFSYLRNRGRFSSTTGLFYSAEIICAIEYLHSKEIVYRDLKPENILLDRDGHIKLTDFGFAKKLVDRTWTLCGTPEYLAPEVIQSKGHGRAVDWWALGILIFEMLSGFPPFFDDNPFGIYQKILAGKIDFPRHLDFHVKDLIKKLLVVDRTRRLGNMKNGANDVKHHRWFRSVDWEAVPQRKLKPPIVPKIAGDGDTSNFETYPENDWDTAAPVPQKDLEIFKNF
# [19] = target: T7, cAMP-dependent protein kinase catalytic subunit PRKX (Homo sapiens); conditions: at 1 µM
# [20] = target: Rho-associated protein kinase 1 (Homo sapiens) (UniProt Q13464); conditions: at 0.1 µM;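 note: values are mean percent inhibition of ROCK1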
# Chain of Rho-associated protein kinase 1 (Homo sapiens) (Q13464 2-1354 limits assumed): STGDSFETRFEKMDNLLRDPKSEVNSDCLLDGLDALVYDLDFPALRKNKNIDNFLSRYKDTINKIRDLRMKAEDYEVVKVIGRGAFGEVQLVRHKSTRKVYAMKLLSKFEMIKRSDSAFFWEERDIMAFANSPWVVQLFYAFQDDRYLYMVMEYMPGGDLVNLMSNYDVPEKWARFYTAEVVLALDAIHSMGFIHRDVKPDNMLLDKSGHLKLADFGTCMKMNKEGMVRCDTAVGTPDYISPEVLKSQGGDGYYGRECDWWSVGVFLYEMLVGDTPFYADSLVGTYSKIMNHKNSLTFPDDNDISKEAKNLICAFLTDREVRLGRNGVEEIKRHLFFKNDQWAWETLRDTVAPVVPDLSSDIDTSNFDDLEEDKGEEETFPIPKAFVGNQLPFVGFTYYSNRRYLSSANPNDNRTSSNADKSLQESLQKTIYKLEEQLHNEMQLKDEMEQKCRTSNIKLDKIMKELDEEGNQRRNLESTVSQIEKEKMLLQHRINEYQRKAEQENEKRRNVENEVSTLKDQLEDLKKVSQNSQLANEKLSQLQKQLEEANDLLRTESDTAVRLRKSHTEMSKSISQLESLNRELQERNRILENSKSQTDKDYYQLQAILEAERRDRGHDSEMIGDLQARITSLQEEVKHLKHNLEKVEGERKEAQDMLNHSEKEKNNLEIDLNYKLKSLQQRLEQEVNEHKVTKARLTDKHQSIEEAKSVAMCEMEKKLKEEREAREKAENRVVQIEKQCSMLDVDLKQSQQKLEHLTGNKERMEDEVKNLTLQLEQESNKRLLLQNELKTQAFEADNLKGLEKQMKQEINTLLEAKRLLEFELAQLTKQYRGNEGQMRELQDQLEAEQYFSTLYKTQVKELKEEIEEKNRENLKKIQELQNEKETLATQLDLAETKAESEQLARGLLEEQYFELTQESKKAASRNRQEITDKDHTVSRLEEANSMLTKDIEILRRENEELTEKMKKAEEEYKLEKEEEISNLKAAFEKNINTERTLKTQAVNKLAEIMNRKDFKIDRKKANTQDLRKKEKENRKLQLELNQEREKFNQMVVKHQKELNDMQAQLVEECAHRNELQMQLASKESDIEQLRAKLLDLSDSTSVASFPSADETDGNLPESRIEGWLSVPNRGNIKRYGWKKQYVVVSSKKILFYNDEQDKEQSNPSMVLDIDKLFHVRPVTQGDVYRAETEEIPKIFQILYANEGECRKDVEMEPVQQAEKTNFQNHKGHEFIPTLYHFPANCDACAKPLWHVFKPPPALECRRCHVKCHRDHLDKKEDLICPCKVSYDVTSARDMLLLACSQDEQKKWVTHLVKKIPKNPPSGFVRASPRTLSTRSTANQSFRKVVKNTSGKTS
Structure (SMILES),inhibition [1],inhibition [2],inhibition [3],inhibition [4],inhibition [5],inhibition [6],inhibition [7],inhibition [8],inhibition [9],inhibition [10],inhibition [11],inhibition [12],inhibition [13],inhibition [14],inhibition [15],inhibition [16],inhibition [17],inhibition [18],inhibition [19],inhibition [20]
Fc1cccc(COc2ccc(Nc3ncncc3C#Cc3ccccc3)cc2Cl)c1,4.55%,1.11%,0.75%,3.42%,4.89%,0.66%,1.48%,4.73%,7.41%,5.16%,6.54%,6.12%,5.73%,3.8%,4.39%,3.39%,3.87%,2.56%,5.39%,1.15%
O=C1Nc2ccccc2/C1=C1\CCc2cc(O)ccc21,2.98%,2.01%,4.09%,2.42%,4.05%,1.94%,1.69%,5.09%,18.2%,6.34%,15.4%,6.3%,11.8%,3.61%,8.21%,4.25%,16.7%,2.86%,3.03%,1.2%
